{
  "source": "PubChem BioAssay (Tox21)",
  "note": "Results filed as inconclusive are left out. Activity calls are given as the source filed them. Unless noted, calls follow the shape of the full dose curve. % is scaled to controls: 0 for no effect and ±100 for the full control effect.",
  "data": [
    {"tested_on": "not listed separately", "assay": "cAMP Responsive Elements (CRE) small molecule agonists, cell-based qHTS assay (AID 1963590)", "settings": "CRE-bla HEK293T, beta-lactamase FRET ratio, 3 h; series mostly up to 92.4 µM; activation: at the top concentration", "procedure,_shortened": "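Quantitative HTS for CRE agonists: HEK 293T CRE-bla cells, overnight plating, 3 h compound incubation at 37 C/5% CO2, then 2 h room-temperature LiveBLAzer B/G FRET substrate loading.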", "values": [
      {"molecule": "CCCN(CCC)CCc1c[nH]c2ccccc12", "activation": "-0.875% (inactive)"},
      {"molecule": "CCOC(=O)C(SP(=S)(OC)OC)c1ccccc1", "note": "(stereo unspecified)", "activation": "0.0527% (inactive)"},
      {"molecule": "CCOP(=S)(OCC)SCS(=O)(=O)C(C)(C)C", "activation": "0.724% (inactive)"},
      {"molecule": "O=NN(CCO)CCO", "activation": "-1.32% (inactive)"},
      {"molecule": "c1coc(-c2nc3ccccc3[nH]2)c1", "activation": "-1.76% (inactive)"},
      {"molecule": "CC1CCC(C(C)C)C(OC(=O)c2ccccc2N)C1", "note": "(stereo unspecified)", "activation": "11.3% (inactive)"},
      {"molecule": "Cc1ccn2nc(S(=O)(=O)Nc3c(F)cccc3F)nc2n1", "activation": "-1.25% (inactive)"},
      {"molecule": "O=[N+]([O-])c1ccc(Cl)c(Cl)c1Cl", "activation": "2.18% (inactive)"},
      {"molecule": "O=C1c2ccccc2C(=O)c2ccccc21", "activation": "-2.22% [at 19 µM] (inactive)"},
      {"molecule": "CON(C)C(=O)Nc1ccc(Br)c(Cl)c1", "activation": "0.885% (inactive)"},
      {"molecule": "CCC1(C2=NCCN2)Cc2ccccc2O1", "note": "(stereo unspecified)", "activation": "-0.145% [at 42.5 µM] (inactive)"},
      {"molecule": "CCOc1nc(C(Cl)(Cl)Cl)ns1", "activation": "0.236% (inactive)"},
      {"molecule": "O=CCCl", "activation": "0.662% (inactive)"},
      {"molecule": "COc1cccc2c1C(=O)c1c(O)c3c(c(O)c1C2=O)C[C@@](O)(C(=O)CO)CC3OC1CC(N2CCOC(OC)C2)C(O)C(C)O1", "note": "(stereo partly specified)", "activation": "-4.87% [at 42.5 µM] (inactive)"},
      {"molecule": "Nc1cc(Cl)ccc1Cl", "activation": "0.0238% (inactive)"},
      {"molecule": "CCCN1CCC[C@@H]2Cc3nc(N)ncc3C[C@H]21", "activation": "0.489% [at 42.5 µM] (inactive)"},
      {"molecule": "CNC(=O)Oc1cccc(C(C)C)c1", "activation": "0.951% (inactive)"},
      {"molecule": "CC(=O)OC(c1ccccc1)C(Cl)(Cl)Cl", "note": "(stereo unspecified)", "activation": "2.73% (inactive)"},
      {"molecule": "CCCCCCCCc1ccc(O)cc1", "activation": "5.64% (inactive)"},
      {"molecule": "CC(=O)[O-].CC(=O)[O-].O.O.[Cd+2]", "activation": "7.44% (inactive)"},
      {"molecule": "NC(=O)CI", "activation": "0.136% (inactive)"},
      {"molecule": "CCN(CC)c1nc(C)cc(OP(=S)(OC)OC)n1", "activation": "6.22% (inactive)"},
      {"molecule": "OCCBr", "activation": "-1.33% (inactive)"}
    ]},
    {"tested_on": "not listed separately", "assay": "cAMP Responsive Elements (CRE) small molecule antagonists, cell-based qHTS assay (AID 1963591; active = well fitted inhibition curve with a large enough effect in the signal ratio in the repeat runs, not every such curve was filed as active; the % refers to the signal ratio; also: potency is read from the fitted curve at half-maximal effect)", "settings": "CRE-bla HEK293T, beta-lactamase FRET ratio; series mostly up to 92.4 µM; activity change, negative = inhibition: at the top concentration", "procedure,_shortened": "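Fluorescence intensity from cleaved LiveBLAzer B/G substrate (2 h, room temperature) quantified CRE-bla activity in HEK 293T cells exposed 3 h to compound with 0.25 uM final NKH477.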", "values": [
      {"molecule": "CCCN(CCC)CCc1c[nH]c2ccccc12", "activity change, negative = inhibition": "14.5% (inactive)"},
      {"molecule": "CCOC(=O)C(SP(=S)(OC)OC)c1ccccc1", "note": "(stereo unspecified)", "activity change, negative = inhibition": "-11.7% (inactive)"},
      {"molecule": "CCOP(=S)(OCC)SCS(=O)(=O)C(C)(C)C", "activity change, negative = inhibition": "4.22% (inactive)"},
      {"molecule": "O=NN(CCO)CCO", "activity change, negative = inhibition": "-5.16% (inactive)"},
      {"molecule": "c1coc(-c2nc3ccccc3[nH]2)c1", "activity change, negative = inhibition": "2.68% (inactive)"},
      {"molecule": "Cc1ccn2nc(S(=O)(=O)Nc3c(F)cccc3F)nc2n1", "activity change, negative = inhibition": "5.8% (inactive)"},
      {"molecule": "O=[N+]([O-])c1ccc(Cl)c(Cl)c1Cl", "activity change, negative = inhibition": "-0.832% (inactive)"},
      {"molecule": "O=C1c2ccccc2C(=O)c2ccccc21", "activity change, negative = inhibition": "-5.21% [at 18.9 µM] (inactive)"},
      {"molecule": "C[C@H](N)[C@H](O)c1ccc(O)c(O)c1", "activity change, negative = inhibition": "27.3% [at 42.4 µM] (inactive)"},
      {"molecule": "CCCCN(N=O)C(=N)N[N+](=O)[O-]", "activity change, negative = inhibition": "1.71% (inactive)"},
      {"molecule": "CON(C)C(=O)Nc1ccc(Br)c(Cl)c1", "activity change, negative = inhibition": "-6.99% (inactive)"},
      {"molecule": "CCC1(C2=NCCN2)Cc2ccccc2O1", "note": "(stereo unspecified)", "activity change, negative = inhibition": "-5.92% [at 42.4 µM] (inactive)"},
      {"molecule": "CCNC(=O)NC(=O)/C(C#N)=N/OC", "activity change, negative = inhibition": "11.6% (inactive)"},
      {"molecule": "CCOc1nc(C(Cl)(Cl)Cl)ns1", "activity change, negative = inhibition": "4.28% (inactive)"},
      {"molecule": "O=CCCl", "activity change, negative = inhibition": "8.24% (inactive)"},
      {"molecule": "COc1cccc2c1C(=O)c1c(O)c3c(c(O)c1C2=O)C[C@@](O)(C(=O)CO)CC3OC1CC(N2CCOC(OC)C2)C(O)C(C)O1", "note": "(stereo partly specified)", "Potency": "1.19 µM (active)"},
      {"molecule": "CCCCOC(=O)c1ccccc1N", "Potency": "61.4 µM (active)"},
      {"molecule": "Nc1cc(Cl)ccc1Cl", "activity change, negative = inhibition": "-6.72% (inactive)"},
      {"molecule": "CCCN1CCC[C@@H]2Cc3nc(N)ncc3C[C@H]21", "activity change, negative = inhibition": "2.54% [at 42.4 µM] (inactive)"},
      {"molecule": "CNC(=O)Oc1cccc(C(C)C)c1", "activity change, negative = inhibition": "0.726% (inactive)"},
      {"molecule": "CC(=O)OC(c1ccccc1)C(Cl)(Cl)Cl", "note": "(stereo unspecified)", "activity change, negative = inhibition": "-9.28% (inactive)"},
      {"molecule": "CC(C)C(Nc1ccc(C(F)(F)F)cc1Cl)C(=O)OC(C#N)c1cccc(Oc2ccccc2)c1", "note": "(stereo unspecified)", "activity change, negative = inhibition": "-4.75% (inactive)"},
      {"molecule": "NC(=O)CI", "activity change, negative = inhibition": "-4.56% (inactive)"},
      {"molecule": "CCN(CC)c1nc(C)cc(OP(=S)(OC)OC)n1", "activity change, negative = inhibition": "-6.68% (inactive)"},
      {"molecule": "OCCBr", "activity change, negative = inhibition": "9.79% (inactive)"}
    ]},
    {"biological_target": "Beta-2 adrenergic receptor (Homo sapiens) (UniProt P07550)", "sequence (P07550 whole entry, looked up)": "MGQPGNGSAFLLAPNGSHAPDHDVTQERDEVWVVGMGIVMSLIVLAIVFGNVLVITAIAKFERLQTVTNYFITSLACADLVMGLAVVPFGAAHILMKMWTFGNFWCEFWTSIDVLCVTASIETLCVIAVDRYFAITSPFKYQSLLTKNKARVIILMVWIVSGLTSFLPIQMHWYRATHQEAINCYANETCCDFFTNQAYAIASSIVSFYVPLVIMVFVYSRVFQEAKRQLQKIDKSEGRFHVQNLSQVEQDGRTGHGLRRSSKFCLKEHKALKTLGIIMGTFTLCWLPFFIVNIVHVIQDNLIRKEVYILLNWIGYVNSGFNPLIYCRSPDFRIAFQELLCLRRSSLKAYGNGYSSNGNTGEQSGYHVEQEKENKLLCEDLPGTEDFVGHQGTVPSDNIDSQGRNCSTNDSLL", "assay": "Adrenergic beta2 receptor (ADRB2) small molecule antagonists, cell-based qHTS assay (AID 1963592); also: nearly all actives have a fitted effect of over 50% in size; also: potency is read from the fitted curve at half-maximal effect", "settings": "CHO-ADRB2 cells, isoproterenol-stimulated cAMP HTRF ratio, 0.5 h; series mostly up to 92.4 µM; activity change, negative = inhibition: at the top concentration", "procedure,_shortened": "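Assay format: CHO-ADRB2 cells, 18-20hr seeding at 37C/5% CO2, then compound plus 1nM isoproterenol agonist mix for 0.5hr RT. Homogeneous time-resolved fluorescence cAMP detection after 1hr, expressed as 665/615 nm ratio.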", "values": [
      {"molecule": "CCC(C)c1cc([N+](=O)[O-])cc([N+](=O)[O-])c1OC(=O)C=C(C)C", "note": "(stereo unspecified)", "activity change, negative = inhibition": "-2.03% (inactive)"},
      {"molecule": "CCCN(CCC)CCc1c[nH]c2ccccc12", "activity change, negative = inhibition": "-5.26% (inactive)"},
      {"molecule": "CCOC(=O)C(SP(=S)(OC)OC)c1ccccc1", "note": "(stereo unspecified)", "activity change, negative = inhibition": "-0.858% (inactive)"},
      {"molecule": "CCOP(=S)(OCC)SCS(=O)(=O)C(C)(C)C", "activity change, negative = inhibition": "0.724% (inactive)"},
      {"molecule": "c1coc(-c2nc3ccccc3[nH]2)c1", "activity change, negative = inhibition": "-4.89% (inactive)"},
      {"molecule": "CC1CCC(C(C)C)C(OC(=O)c2ccccc2N)C1", "note": "(stereo unspecified)", "activity change, negative = inhibition": "1.49% (inactive)"},
      {"molecule": "Cc1ccn2nc(S(=O)(=O)Nc3c(F)cccc3F)nc2n1", "activity change, negative = inhibition": "4.02% (inactive)"},
      {"molecule": "O=[N+]([O-])c1ccc(Cl)c(Cl)c1Cl", "activity change, negative = inhibition": "1.42% (inactive)"},
      {"molecule": "CCOP(=S)(Oc1cnc(C(C)(C)C)nc1)OC(C)C", "note": "(stereo unspecified)", "activity change, negative = inhibition": "3.69% (inactive)"},
      {"molecule": "CON(C)C(=O)Nc1ccc(Br)c(Cl)c1", "activity change, negative = inhibition": "-3.53% (inactive)"},
      {"molecule": "C=CC(=O)OCC(COC(=O)C=C)(COC(=O)C=C)COC(=O)C=C", "activity change, negative = inhibition": "16.1% (inactive)"},
      {"molecule": "CCNC(=O)NC(=O)/C(C#N)=N/OC", "activity change, negative = inhibition": "-3.65% (inactive)"},
      {"molecule": "CCOc1nc(C(Cl)(Cl)Cl)ns1", "activity change, negative = inhibition": "20.9% (inactive)"},
      {"molecule": "O=CCCl", "activity change, negative = inhibition": "2.78% (inactive)"},
      {"molecule": "COc1cccc2c1C(=O)c1c(O)c3c(c(O)c1C2=O)C[C@@](O)(C(=O)CO)CC3OC1CC(N2CCOC(OC)C2)C(O)C(C)O1", "note": "(stereo partly specified)", "activity change, negative = inhibition": "-2.06% [at 42.5 µM] (inactive)"},
      {"molecule": "Nc1cc(Cl)ccc1Cl", "activity change, negative = inhibition": "-0.369% (inactive)"},
      {"molecule": "CCCN1CCC[C@@H]2Cc3nc(N)ncc3C[C@H]21", "activity change, negative = inhibition": "9.12% [at 42.5 µM] (inactive)"},
      {"molecule": "CNC(=O)Oc1cccc(C(C)C)c1", "activity change, negative = inhibition": "4.76% (inactive)"},
      {"molecule": "CC(=O)OC(c1ccccc1)C(Cl)(Cl)Cl", "note": "(stereo unspecified)", "activity change, negative = inhibition": "2.59% (inactive)"},
      {"molecule": "C[CH2][Hg][N]1C(=O)C2C(C1=O)C1(Cl)C(Cl)=C(Cl)C2(Cl)C1(Cl)Cl", "note": "(stereo unspecified)", "activity change, negative = inhibition": "-18.8% [at 19 µM] (inactive)"},
      {"molecule": "CCCCCCCCc1ccc(O)cc1", "activity change, negative = inhibition": "7.43% (inactive)"},
      {"molecule": "Oc1ccc2[nH]cc(CCCCN3CC=C(c4ccccc4)CC3)c2c1", "Potency": "26.6 µM (active)"},
      {"molecule": "CC(=O)[O-].CC(=O)[O-].O.O.[Cd+2]", "activity change, negative = inhibition": "-8.6% (inactive)"},
      {"molecule": "NC(=O)CI", "activity change, negative = inhibition": "-4.77% (inactive)"},
      {"molecule": "CCN(CC)c1nc(C)cc(OP(=S)(OC)OC)n1", "activity change, negative = inhibition": "3.47% (inactive)"},
      {"molecule": "COC(=O)C(C)N(C(=O)Cc1ccccc1)c1c(C)cccc1C", "note": "(stereo unspecified)", "activity change, negative = inhibition": "-1.45% (inactive)"},
      {"molecule": "CCCSP(=O)(OCC)SCCC", "activity change, negative = inhibition": "15.8% (inactive)"},
      {"molecule": "OCCBr", "activity change, negative = inhibition": "-0.821% (inactive)"}
    ]}
  ]
}
